About 8,800 targets were measured; listed, in parts, are those with a hit and a random draw of the rest. About 0.5% of all pairs of compound and target were hits.
Columns and labels:
Assay in all cases: log2 fold change, soluble protein after heating vs DMSO (PISA); higher = thermal stabilisation; K562 lysate, 10 uM; active = over 0.2 and 3.5 SD of the protein, either way, in both replicates (recomputed)
[1] = compound: C1=CC=C(C=C1)[C@H](COC2=CC3=C(C=C2)NC(=O)N3)NC(=O)C4=CC=CN(C4=O)CC5=CC(=C(C=C5)F)F
Procedure, shortened: (§1)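 Pellets of K562 cells were dounce-homogenised in PBS pH 7.4 with 1 mM MgCl2, and the crude extract was held at 1 mg/mL protein for a 30 min treatment with 10 μM compound. Aliquots were heated for 3 min over 48°C-58°C and pooled before NP-40 was added to 0.5% at 4°C. The supernatant from 21,000xg for 90 min was quantified by TMTpro 16plex LC-MS/MS with channel sums equalised. Values are reported from duplicates as log-two fold change in thermal stability relative to solvent controls.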

[2] = compound: CC1=C(SC2=C1C(=N[C@H](C3=NN=C(N32)C)CC(=O)N)C4=CC=C(C=C4)Cl)C
Procedure, shortened: as §1

[3] = compound: CC1=C2C(=CC=C1)N=C(N(C2=O)C3=CC=CC=C3C)CN4C=NC5=C(N=CN=C54)N
Procedure, shortened: as §1

[4] = compound: Cc1sc2c(c1C)C(c1ccc(Cl)cc1)=N[C@@H](CC(=O)OC(C)(C)C)c1nnc(C)n1-2
Procedure, shortened: as §1

[5] = compound: c1ccc([C@@H]2C[C@H]2NC2CCNCC2)cc1
Procedure, shortened: as §1

Measured: log2 fold change

TDRD3 isoform 3 (UniProt Q9H7E2)
UniProt Q9H7E2, sequence (Q9H7E2 whole entry, looked up): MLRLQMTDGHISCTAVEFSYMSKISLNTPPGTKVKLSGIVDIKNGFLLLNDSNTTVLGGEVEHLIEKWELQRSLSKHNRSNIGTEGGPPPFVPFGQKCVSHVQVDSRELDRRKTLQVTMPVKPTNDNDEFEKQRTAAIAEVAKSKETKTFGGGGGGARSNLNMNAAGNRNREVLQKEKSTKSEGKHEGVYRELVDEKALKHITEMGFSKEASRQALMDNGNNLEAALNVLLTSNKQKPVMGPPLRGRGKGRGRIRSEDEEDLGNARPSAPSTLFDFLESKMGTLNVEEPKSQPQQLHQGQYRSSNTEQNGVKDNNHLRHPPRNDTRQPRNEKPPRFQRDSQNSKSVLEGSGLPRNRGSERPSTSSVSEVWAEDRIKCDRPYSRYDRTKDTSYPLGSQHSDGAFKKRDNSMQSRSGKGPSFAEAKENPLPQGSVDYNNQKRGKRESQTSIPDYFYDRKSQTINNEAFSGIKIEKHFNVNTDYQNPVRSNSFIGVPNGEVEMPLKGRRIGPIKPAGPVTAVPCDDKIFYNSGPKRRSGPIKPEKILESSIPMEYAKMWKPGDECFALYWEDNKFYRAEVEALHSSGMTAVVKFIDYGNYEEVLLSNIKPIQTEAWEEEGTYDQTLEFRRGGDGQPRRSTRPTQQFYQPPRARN
inactive: [1] 0.082 | [2] 0.037 | [3] 0.027 | [4] 0.065 | [5] -0.01

UGDH (UniProt O60701)
UniProt O60701, sequence (O60701 whole entry, looked up): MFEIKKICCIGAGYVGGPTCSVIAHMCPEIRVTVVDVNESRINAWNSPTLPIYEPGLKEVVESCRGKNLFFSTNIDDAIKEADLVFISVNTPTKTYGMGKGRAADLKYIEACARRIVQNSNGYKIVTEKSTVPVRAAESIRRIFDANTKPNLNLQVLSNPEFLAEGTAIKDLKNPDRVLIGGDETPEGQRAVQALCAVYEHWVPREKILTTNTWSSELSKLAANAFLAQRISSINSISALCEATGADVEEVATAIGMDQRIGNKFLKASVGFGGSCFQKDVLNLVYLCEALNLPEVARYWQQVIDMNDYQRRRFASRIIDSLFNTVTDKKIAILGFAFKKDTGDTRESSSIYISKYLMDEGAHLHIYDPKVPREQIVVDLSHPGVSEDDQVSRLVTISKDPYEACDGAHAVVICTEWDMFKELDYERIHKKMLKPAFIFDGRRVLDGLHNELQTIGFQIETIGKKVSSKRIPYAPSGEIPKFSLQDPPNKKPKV
inactive: [1] 0.003 | [2] 0.001 | [3] -0.004 | [4] -0.056 | [5] 0.026

TDRKH (UniProt Q9Y2W6)
UniProt Q9Y2W6, sequence (Q9Y2W6 whole entry, looked up): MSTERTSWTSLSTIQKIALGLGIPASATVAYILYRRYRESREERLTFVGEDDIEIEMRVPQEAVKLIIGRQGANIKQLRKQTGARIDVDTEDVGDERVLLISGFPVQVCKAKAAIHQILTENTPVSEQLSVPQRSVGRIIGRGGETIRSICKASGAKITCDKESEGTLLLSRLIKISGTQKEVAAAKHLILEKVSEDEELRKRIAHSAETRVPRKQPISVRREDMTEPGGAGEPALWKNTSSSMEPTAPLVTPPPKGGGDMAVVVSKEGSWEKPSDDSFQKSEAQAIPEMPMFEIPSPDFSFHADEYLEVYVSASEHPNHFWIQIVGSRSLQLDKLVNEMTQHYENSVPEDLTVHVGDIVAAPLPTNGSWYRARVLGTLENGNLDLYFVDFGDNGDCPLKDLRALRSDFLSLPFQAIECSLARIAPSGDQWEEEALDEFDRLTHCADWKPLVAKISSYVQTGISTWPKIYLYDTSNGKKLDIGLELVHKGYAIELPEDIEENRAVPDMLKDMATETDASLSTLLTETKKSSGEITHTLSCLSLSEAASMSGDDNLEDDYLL
inactive: [1] -0.02 | [2] -0.028 | [3] 0.1 | [4] 0.005 | [5] -0.053

TOE1 (UniProt Q96GM8)
inactive: [1] 0.063 | [2] -0.01 | [3] 0.03 | [4] 0.032 | [5] 0.01

TUBB (UniProt P07437)
UniProt P07437, sequence (P07437 whole entry, looked up): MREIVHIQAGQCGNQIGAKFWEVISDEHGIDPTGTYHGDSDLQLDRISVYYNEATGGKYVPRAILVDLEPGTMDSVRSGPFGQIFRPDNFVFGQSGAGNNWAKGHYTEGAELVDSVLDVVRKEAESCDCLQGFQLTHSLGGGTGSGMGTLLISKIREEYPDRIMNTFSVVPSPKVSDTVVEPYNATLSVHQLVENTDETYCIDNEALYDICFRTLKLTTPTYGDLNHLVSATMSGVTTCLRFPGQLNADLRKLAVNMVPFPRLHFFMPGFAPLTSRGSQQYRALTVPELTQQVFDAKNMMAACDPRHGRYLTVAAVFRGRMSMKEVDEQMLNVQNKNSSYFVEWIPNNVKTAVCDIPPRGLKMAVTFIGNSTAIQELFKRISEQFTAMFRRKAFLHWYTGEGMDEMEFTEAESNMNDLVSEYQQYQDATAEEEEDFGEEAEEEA
inactive: [1] 0.025 | [2] 0.027 | [3] -0.005 | [4] 0.014 | [5] -0.001

TRIM23 (UniProt P36406)
UniProt P36406, sequence (P36406 whole entry, looked up): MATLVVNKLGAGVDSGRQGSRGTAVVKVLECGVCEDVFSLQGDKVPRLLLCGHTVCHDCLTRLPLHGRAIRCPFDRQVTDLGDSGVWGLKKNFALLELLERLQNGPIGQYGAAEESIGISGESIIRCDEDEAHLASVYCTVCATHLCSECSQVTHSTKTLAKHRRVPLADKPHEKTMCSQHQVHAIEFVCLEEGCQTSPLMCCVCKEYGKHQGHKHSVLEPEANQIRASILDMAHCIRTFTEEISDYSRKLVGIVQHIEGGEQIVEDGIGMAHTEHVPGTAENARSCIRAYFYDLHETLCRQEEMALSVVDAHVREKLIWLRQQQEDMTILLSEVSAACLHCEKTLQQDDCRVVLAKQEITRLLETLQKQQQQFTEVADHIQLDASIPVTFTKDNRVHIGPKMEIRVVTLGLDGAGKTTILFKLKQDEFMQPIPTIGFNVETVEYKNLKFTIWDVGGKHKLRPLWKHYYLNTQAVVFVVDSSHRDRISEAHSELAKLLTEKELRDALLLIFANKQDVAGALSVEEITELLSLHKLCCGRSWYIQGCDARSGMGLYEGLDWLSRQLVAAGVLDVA
inactive: [1] 0.036 | [2] -0.05 | [3] 0.052 | [4] 0.034 | [5] -0.275

TRAF2 isoform 2 (UniProt Q12933)
inactive: [1] -0.006 | [2] 0.005 | [3] -0.005 | [4] -0.002 | [5] -0.015

TRIM56 (UniProt Q9BRZ2)
UniProt Q9BRZ2, sequence (Q9BRZ2 whole entry, looked up): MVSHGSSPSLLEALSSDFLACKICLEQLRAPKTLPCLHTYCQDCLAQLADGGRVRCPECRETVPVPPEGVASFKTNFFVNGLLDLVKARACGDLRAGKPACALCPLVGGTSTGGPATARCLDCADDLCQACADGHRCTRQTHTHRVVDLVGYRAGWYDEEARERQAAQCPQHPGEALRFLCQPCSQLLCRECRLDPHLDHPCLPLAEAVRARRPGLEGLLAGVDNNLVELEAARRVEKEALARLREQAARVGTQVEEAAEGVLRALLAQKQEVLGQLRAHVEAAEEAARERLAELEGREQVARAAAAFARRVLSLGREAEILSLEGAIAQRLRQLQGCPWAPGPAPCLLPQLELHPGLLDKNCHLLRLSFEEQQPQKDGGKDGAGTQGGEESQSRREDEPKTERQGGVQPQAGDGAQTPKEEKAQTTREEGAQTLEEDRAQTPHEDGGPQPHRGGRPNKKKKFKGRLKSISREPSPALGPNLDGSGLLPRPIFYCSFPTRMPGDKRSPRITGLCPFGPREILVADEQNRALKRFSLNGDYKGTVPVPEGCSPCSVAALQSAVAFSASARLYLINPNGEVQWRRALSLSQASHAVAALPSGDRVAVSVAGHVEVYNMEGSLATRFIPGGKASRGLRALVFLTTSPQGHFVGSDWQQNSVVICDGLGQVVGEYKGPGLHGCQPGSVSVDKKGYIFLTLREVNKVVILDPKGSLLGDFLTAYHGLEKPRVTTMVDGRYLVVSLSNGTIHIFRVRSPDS
inactive: [1] -0.057 | [2] -0.009 | [3] 0.076 | [4] 0.003 | [5] 0.099

TOPBP1 (UniProt Q92547)
UniProt Q92547, sequence (Q92547 whole entry, looked up): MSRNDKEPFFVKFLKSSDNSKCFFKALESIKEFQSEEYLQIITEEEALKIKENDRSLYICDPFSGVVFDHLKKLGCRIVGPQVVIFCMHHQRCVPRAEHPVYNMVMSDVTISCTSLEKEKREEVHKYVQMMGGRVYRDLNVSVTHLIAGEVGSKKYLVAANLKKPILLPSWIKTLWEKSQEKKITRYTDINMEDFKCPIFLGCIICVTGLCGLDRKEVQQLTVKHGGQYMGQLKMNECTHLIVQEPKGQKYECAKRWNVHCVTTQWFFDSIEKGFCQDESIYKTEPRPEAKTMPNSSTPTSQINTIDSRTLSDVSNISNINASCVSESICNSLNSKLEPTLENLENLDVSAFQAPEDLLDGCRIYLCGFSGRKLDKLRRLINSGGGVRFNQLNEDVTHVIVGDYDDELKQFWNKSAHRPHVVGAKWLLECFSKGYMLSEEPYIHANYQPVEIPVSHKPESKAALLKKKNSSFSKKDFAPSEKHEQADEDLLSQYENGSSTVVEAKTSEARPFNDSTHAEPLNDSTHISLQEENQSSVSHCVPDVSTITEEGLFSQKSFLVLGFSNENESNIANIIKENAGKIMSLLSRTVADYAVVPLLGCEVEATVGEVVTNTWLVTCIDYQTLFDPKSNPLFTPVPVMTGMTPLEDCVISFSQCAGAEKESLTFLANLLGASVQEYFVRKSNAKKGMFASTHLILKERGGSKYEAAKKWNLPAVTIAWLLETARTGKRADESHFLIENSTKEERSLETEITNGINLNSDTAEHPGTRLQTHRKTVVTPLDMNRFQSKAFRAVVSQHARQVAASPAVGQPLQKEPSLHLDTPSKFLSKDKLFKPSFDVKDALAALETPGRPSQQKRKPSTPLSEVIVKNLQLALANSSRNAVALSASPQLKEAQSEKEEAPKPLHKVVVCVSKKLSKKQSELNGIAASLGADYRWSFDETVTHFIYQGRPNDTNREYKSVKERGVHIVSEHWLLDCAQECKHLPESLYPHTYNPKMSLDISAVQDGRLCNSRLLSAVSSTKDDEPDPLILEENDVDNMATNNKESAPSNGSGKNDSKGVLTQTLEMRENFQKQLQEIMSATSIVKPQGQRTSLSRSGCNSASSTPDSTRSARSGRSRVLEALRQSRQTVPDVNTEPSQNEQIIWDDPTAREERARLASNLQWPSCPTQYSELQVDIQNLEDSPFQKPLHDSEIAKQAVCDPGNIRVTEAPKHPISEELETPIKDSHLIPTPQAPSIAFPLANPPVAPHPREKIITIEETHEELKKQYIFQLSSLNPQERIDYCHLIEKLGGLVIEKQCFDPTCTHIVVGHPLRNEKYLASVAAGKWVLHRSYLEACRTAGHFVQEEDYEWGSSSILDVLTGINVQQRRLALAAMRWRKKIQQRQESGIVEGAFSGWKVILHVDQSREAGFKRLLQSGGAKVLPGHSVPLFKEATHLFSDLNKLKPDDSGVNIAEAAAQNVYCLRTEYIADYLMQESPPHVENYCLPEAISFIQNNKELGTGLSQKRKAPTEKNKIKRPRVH
inactive: [1] 0.012 | [2] 0.001 | [3] 0.026 | [4] -0.016 | [5] 0.099

TPP2 (UniProt P29144)
inactive: [1] 0.006 | [2] 0.008 | [3] -0.002 | [4] 0.039 | [5] 0.025

TUBB2A (UniProt Q13885)
inactive: [1] 0.017 | [2] 0.01 | [3] 0 | [4] 0.003 | [5] -0.015

From the supplement of paper PMC10849652
